Where “and” joins values, the source holds several entries; their conditions need not be identical. Equal values may be shown once. Inconclusive results are not listed. Some structures have more than one record in an assay (separate samples or runs), and their calls can disagree. Calls of active or inactive are those of the source. Unless noted, calls come from the whole dose curve; as a rule, active = well fitted curve in the direction sought with a large enough effect in the repeat runs; inconclusive = weak or mixed curves; inactive = no such curve, though single readings can be large; an effect the other way counts as inactive or inconclusive.

This note sets out measurements from PubChem BioAssay (Tox21).

The nature of experiment [1]: qHTS assay to identify small molecule antagonists of the vitamin D receptor (VDR) signaling pathway - cell viability counter screen (AID 743225). Note: nearly all actives have a fitted effect of over 50% in size. Note: potency is the fitted concentration of half-maximal effect. The conditions noted are these: VDR-bla HEK293T viability, CellTiter-Glo luminescence, 16 h; series mostly up to 61 µM. In a few lines:
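Same-well multiplex: following 16 h treatment of HEK 293T cells carrying a UAS-driven beta-lactamase reporter with compound and agonist (3 nM final), and a 2 h FRET substrate step, CellTiter-Glo was added and luminescence read after 30 min.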
Background: In qHTS, concentration-response curves come from the screen itself.

A short description of experiment [2]: qHTS assay to identify small molecule agonists of the endoplasmic reticulum stress response signaling pathway (AID 1159516; active = well fitted activation curve with a large enough effect in the signal ratio in the repeat runs, not every such curve was filed as active; the % refers to the signal ratio). The conditions noted are these: ESRE-bla HeLa, ER stress beta-lactamase reporter, 5 h; series mostly up to 61 µM. A digest of the protocol: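 Tox21 10K library screened in quantitative HTS format on ESRE-bla HeLa cells, a beta-lactamase reporter under ER stress response element control; 5 hr treatment, FRET read.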

Experiment [3] can be described thus: qHTS assay to identify small molecule agonists of the endoplasmic reticulum stress response signaling pathway - cell viability counter screen (AID 1159517; calls by dose curve; note: nearly all actives have a fitted effect of over 50% in size; note: potency is the fitted concentration of half-maximal effect). The settings on record: ESRE-bla HeLa viability, CellTiter-Glo luminescence, 5 h; series mostly up to 61 µM. A digest of the protocol: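 Counter-screen wells were identical to the reporter wells. Cells were plated at 1,500 per well and dosed for 5 hr, then read for luminescence 30 min after CellTiter-Glo addition.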

The nature of experiment [4]: qHTS assay to identify small molecule antagonists of the retinoid-related orphan receptor gamma (ROR-gamma) signaling pathway - cell viability counter screen (AID 1159520). Note: nearly all actives have a fitted effect of over 50% in size. Note: potency is the fitted concentration of half-maximal effect. The settings on record: Tet-on RORgamma CHO cells viability, ATP luminescence, 16 h; series mostly up to 92.4 µM. A digest of the protocol:
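Tet-on ROR gamma CHO cells were given compounds for 2 hr, then doxycycline hyclate at 1 uM final, and incubated 16 hr at 37 C. Viability was measured as ATP content by CellTiter-Glo luminescence.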

Experiment [5] concerns the target Nuclear receptor ROR-gamma (Homo sapiens) (UniProt P51449). The experiment in a line: qHTS assay to identify small molecule antagonists of the retinoid-related orphan receptor gamma (ROR-gamma) signaling pathway (AID 1159521; note: nearly all actives have a fitted effect of over 50% in size; note: potency is the fitted concentration of half-maximal effect). The conditions noted are these: Tet-on RORgamma CHO cells, RORE-luciferase, 16 h; series mostly up to 92.4 µM. A digest of the protocol: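 Inducible-expression reporter assay: doxycycline (1 uM final) switched on RORγ in CHO cells bearing a ROR response element-luciferase construct, with test compounds present from 2 h beforehand. Decreased luminescence after 16 h defined antagonist activity.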

The nature of experiment [6]: qHTS assay to identify small molecule agonists of the AP-1 signaling pathway - cell viability counter screen (AID 1159525; calls by dose curve; note: nearly all actives have a fitted effect of over 55% in size). The conditions noted are these: ME-180 AP-1-bla cells viability, ATP luminescence, 5 h; series mostly up to 76.8 µM. In a few lines: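 AP-1-bla ME-180 cells in Opti-MEM with 0.5% dialyzed FBS, compound exposure 5 h at 37 C in 15-point titration. Viability read in the same wells as ATP content by CellTiter-Glo luminescence, normalised to tetra-n-octylammonium bromide and DMSO controls.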

A short description of experiment [7]: qHTS assay to identify small molecule agonists of the AP-1 signaling pathway (AID 1159526; calls by dose curve). The settings on record: ME-180 (cervical carcinoma) AP-1-bla reporter, beta-lactamase FRET ratio, 5 h; series mostly up to 76.8 µM.
The target of experiment [8] is Retinoic acid receptor RXR-alpha (Homo sapiens) (UniProt P19793). In words: qHTS assay to identify small molecule agonists of the RXR signaling pathway (AID 1159527; calls by dose curve; note: nearly all actives have a fitted effect of over 35% in size). The conditions noted are these: HEK293T RXRa-UAS-bla, beta-lactamase ratio, 16 h; series mostly up to 76.8 µM. In a few lines:
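Compounds in DMSO were added to RXR-alpha-UAS-bla HEK 293T cells kept in 2% charcoal-stripped serum, and incubated 16 hr at 37 C with 5% CO2. Reporter signal came from a 2 hr B/G FRET substrate step.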

Experiment [9] in a line: qHTS assay to identify small molecule agonists of the RXR signaling pathway - cell viability counter screen (AID 1159529). Note: nearly all actives have a fitted effect of over 50% in size. Note: potency is the fitted concentration of half-maximal effect. The conditions noted are these: RXR-alpha-bla HEK293T viability, CellTiter-Glo, 16 h; series mostly up to 76.8 µM. A digest of the protocol:
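Counter screen: CellTiter-Glo luminescence. Cells: RXR-alpha-UAS-bla HEK 293T. Medium: 2% charcoal-stripped FBS. Treatment: 16 h, 37 C. Reagent incubation: 30 min, RT.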

Retinoic acid receptor RXR-alpha (Homo sapiens), sequence (P19793 whole entry, looked up): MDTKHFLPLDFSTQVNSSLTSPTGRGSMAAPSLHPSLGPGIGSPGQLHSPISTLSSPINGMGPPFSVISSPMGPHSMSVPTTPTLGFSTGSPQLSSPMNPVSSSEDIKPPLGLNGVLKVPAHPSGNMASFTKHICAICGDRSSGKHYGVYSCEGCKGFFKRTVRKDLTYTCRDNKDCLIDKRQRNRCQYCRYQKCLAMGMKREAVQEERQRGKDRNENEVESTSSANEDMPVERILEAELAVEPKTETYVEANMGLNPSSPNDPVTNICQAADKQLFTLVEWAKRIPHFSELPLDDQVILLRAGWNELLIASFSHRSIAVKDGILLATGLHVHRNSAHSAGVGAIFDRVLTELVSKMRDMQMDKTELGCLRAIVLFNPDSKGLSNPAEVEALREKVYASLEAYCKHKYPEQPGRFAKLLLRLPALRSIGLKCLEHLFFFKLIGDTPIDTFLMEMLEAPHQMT

`CC1COc2c(N3CCN(C)CC3)c(F)cc3c(=O)c(C(=O)O)cn1c23` (stereo not given): the Potency result in [1], in experiment [3], in [4], in [5], in experiment [6] and in experiment [7] was “inactive” in each case. Besides, the Potency result in experiment [8] was “inactive”. Also, the compound was called inactive in [2].
For the compound `CCN(CC)C(=O)Nc1ccc(OCC(O)CNC(C)(C)C)c(C(C)=O)c1` (stereo not given), the Potency result in experiment [1], in experiment [3], in experiment [4], in experiment [5], in experiment [6] and in experiment [7] was “inactive” throughout. In addition, the Potency result in [8] and in experiment [9] was “inactive” in each case. Besides, in experiment [2], the compound was called inactive.
Regarding `NC(N)=NC(=O)Cc1c(Cl)cccc1Cl`, in experiment [2], the outcome was inactive. Moreover, the Potency entry in experiment [3], in experiment [4], in experiment [5], in experiment [7], in experiment [8] and in experiment [9] was “inactive” throughout.
Consider `O=C(OCc1ccccc1)c1ccc(O)cc1`, for which the Potency result in [1], in [3], in [4], in experiment [5], in [7] and in experiment [8] was “inactive” each time. The Potency result in [9] was “inactive”. In [2], the compound was called inactive.
For `O=C(O)c1cccc(C(=O)O)c1`, the Potency result in experiment [1], in experiment [3], in experiment [4], in experiment [5], in experiment [7] and in experiment [8] was “inactive” throughout. Besides, the Potency entry in experiment [9] is “inactive”. Besides, the compound was called inactive in experiment [2].
With `CCN(CC)C(=S)SSC(=S)N(CC)CC`, the Potency entry in [1] and in [3] was “inactive” throughout. Moreover, the Potency is 24.3 µM (active) and 176 nM (active) in experiment [4]; 344 nM (active) and 44.3 nM (active) and 188 nM (active) in [5]; 199 nM (active) and 213 nM (active) in experiment [9].
Regarding `CC(C)(C)NC(=O)[C@@H]1CN(Cc2cccnc2)CCN1C[C@@H](O)C[C@@H](Cc1ccccc1)C(=O)N[C@H]1c2ccccc2C[C@H]1O`, the Potency entry in experiment [1], in [3], in [4], in [5], in experiment [6] and in experiment [7] was “inactive” each time. For the same compound, the Potency result in [8] and in experiment [9] was “inactive” in each case. Moreover, the call in experiment [2] was inactive.
In the case of `C=CC(=O)OCCCCCCCC`, the Potency entry in experiment [1], in [3], in [4], in [5], in experiment [6] and in [7] was “inactive” throughout. Moreover, the Potency entry in experiment [8] and in [9] was “inactive” throughout. Besides, the result in [2] was inactive.
Consider `CCCCC/C=C/CC1CC(=O)OC1=O` (stereo not given), for which the Potency result in [1], in experiment [3], in [4], in [5], in experiment [6] and in experiment [7] was “inactive” in each case. Besides, the Potency result in [8] and in [9] was “inactive” each time. Moreover, the result in experiment [2] was inactive.
Turning to `CCn1c2ccccc2c2cc(N)ccc21`, the Potency result in experiment [1], in [3], in experiment [4], in experiment [6], in experiment [7] and in experiment [8] was “inactive” throughout. Besides, in [5], the Potency was 19.1 µM (active).
As to `Cc1cc(C(C)(C)C)c(O)c(C(C)(C)C)c1`, the Potency result in experiment [1], in experiment [3], in experiment [4], in experiment [6], in experiment [7] and in experiment [9] was “inactive” throughout. In addition, the result in experiment [2] was inactive.
Consider `BrC1CCC(Br)C(Br)CCC(Br)C(Br)CCC1Br` (stereo not given), for which the Potency is 16.5 µM (active) in experiment [1]; 43.1 µM (active) in [4]; 27.2 µM (active) and 58 µM (active) in experiment [5]. Besides, the Potency entry in experiment [3], in experiment [6] and in experiment [8] was “inactive” in each case.
With `Oc1ccc(Cl)cc1Cc1cc(Cl)ccc1O`, the Potency in [1] is 28 µM (active) and 6.74 µM (active); in experiment [3] it was 54.9 µM (active) and inactive; in experiment [4], 24.8 µM (active); in experiment [9], 49.9 µM (active). Moreover, the Potency result in [8] was “inactive”.
On to `CC(=O)CC(=O)Nc1ccc2[nH]c(=O)[nH]c2c1`, for which the Potency result in experiment [1], in experiment [3], in [4], in experiment [5], in experiment [6] and in [7] was “inactive” each time. Besides, the Potency entry in experiment [8] and in experiment [9] was “inactive” throughout. For the same compound, in [2], the compound was classed as inactive.
Turning to `NC(N)=Nc1nc(CSCC/C(N)=N/S(N)(=O)=O)cs1`, the Potency entry in experiment [1], in [3], in [4], in [5], in [6] and in [7] was “inactive” each time. For the same compound, the Potency entry in experiment [8] and in experiment [9] was “inactive” each time. Further, the outcome in experiment [2] was inactive.
